Menin MLL FP TR = qHTS Assay for Inhibitors Targeting the Menin-MLL Interaction in MLL Related Leukemias: Competition With Texas Red Labeled MLL-derived Mutant Peptide | O00255 | Menin + Texas Red MLL mutant peptide, fluorescence polarization | Potency, µM (highest dose often 61.6 µM), for the others: at the top dose FP activity change, negative = inhibition, hits mostly inhibitors | 0.23% of 270,000 active | AID 1768, 2009; active means well fitted inhibition curve with a large enough effect in the polarisation, with a control signal flat, not every such curve was filed as active; inconclusive means small, poorly fitted or top-dose-only effect, or effect the other way, or a change in a side signal; inactive means no such curve, though single readings can be large or run the other way; the % refers to the polarisation; further: potency means the concentration at half of the fitted maximal effect; % of control where 0% means no effect
Target sequence (O00255 whole entry, looked up): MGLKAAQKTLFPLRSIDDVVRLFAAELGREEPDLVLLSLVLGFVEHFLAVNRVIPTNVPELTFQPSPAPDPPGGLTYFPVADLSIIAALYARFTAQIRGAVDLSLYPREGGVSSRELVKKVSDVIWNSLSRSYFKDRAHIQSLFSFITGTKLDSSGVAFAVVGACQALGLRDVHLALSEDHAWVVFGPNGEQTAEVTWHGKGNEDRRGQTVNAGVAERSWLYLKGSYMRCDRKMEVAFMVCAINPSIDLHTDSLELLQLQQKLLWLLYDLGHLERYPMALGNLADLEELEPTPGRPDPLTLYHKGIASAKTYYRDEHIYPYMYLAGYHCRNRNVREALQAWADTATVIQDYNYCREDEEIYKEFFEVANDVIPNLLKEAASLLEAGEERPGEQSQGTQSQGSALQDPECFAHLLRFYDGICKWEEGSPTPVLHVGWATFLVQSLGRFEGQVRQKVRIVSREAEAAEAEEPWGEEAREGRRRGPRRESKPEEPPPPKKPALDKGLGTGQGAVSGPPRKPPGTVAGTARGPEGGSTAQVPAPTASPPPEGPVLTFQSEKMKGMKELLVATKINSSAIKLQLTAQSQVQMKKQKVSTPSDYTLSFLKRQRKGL
Epigenetic derep = Quantitative High-Throughput Screen for Regulators of Epigenetic Control; AID 1865, 2009; 0.2% of 280,000 active; Potency, µM (top dose mostly 53.9 µM), inactives show at the top dose GFP activation, hits mostly activators; murine LDR cells, GFP reporter derepression, 30 h; further: potency means the concentration at half of the fitted maximal effect; % of control where 0% means no effect; nearly all actives have a fitted effect of over 60% in size
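Murine LDR cells carrying a silenced, genomically integrated CMV-driven GFP reporter were exposed to compound for 30 hours at 37 C. After PBS washes, GFP-positive cells (20–120 um objects) were counted by laser-scanning microplate cytometry.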
CXXC DNA block = qHTS Fluorescence Polarization Assay for Inhibitors of MLL CXXC domain - DNA interaction | Histone-lysine N-methyltransferase 2A (Homo sapiens), Q03164 | MLL-CXXC / FITC-HOXA9 DNA fluorescence polarization | Potency, µM (series often up to 115 µM), without a hit: at the highest dose activity change, negative = inhibition, usual class: inhibitors | 0.037% of 290,000 active; active means well fitted inhibition curve with a large enough effect in the polarisation, with a control signal flat, not every such curve was filed as active; inconclusive means small, poorly fitted or top-dose-only effect, or effect the other way, or a change in a side signal; inactive means no such curve, though single readings can be large or run the other way; the % refers to the polarisation; further: potency means the concentration at half of the fitted maximal effect
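Purified MLL-CXXC (added from a 7 uM solution) was preincubated 5 min at ambient with pinned compounds in 50 mM Tris-HCl pH 7.5, 50 mM NaCl, 1 mM DTT, 0.05% BSA. Fluorescein-labeled HOX-A9 DNA (50 nM solution) followed, 30 min, then polarization read.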
Menin MLL FP FL = qHTS Assay for Inhibitors Targeting the Menin-MLL Interaction in MLL Related Leukemias: Competition With Fluorescein Labeled MLL-derived Peptide; 290,000 tested, under 10 active; Fluorescence polarization, fluorescein-MLL peptide displacement from menin; FP activity change, % at 61.4 µM; active means well fitted curve in the direction sought with a large enough effect in the polarisation, not every such curve was filed as active; inconclusive means small, poorly fitted or top-dose-only effect, or effect the other way, or a change in a side signal; inactive means no such curve, though single readings can be large or run the other way; the % refers to the polarisation; further: % of control where 0% means no effect
ClpP mod = qHTS Assay for Activators of ClpP; purified B. subtilis ClpP, FRET peptide cleavage, 20 min; ATP-dependent Clp protease proteolytic subunit (Bacillus subtilis (strain 168)), P80244; Potency, µM (doses to about 57.5 µM), without a hit: at the highest dose activity change, negative = active; 1.9% of 340,000 active; active means well fitted falling curve with a large enough effect; inconclusive means small, poorly fitted or top-dose-only effect; inactive means no such curve, though single readings can be large or run the other way; further: potency means the concentration at half of the fitted maximal effect; the source files actives as falling curves though it sought activators and does not explain the sign; nearly all actives have a fitted effect of over 65% in size
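Buffer: 100 mM Tris/HCl pH8, 100 mM KCl, 0.05% low protease BSA, 2.5% glycerol, 0.01% Tween-20. ClpP 10 microg/mL final; 20 min RT; delta FRET normalized to ADEP and DMSO controls.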
PINK1 modulator = A Quantitative High throughput Screen to Identify Chemical Modulators of PINK1 Expression. PINK1 immunofluorescence, high-content cytometry, 24 h. Potency, µM (titrated, usually from 76.6 µM), for inactives: at the top dose activation (PINK1 increase), usual class: activators. 0.2% of 410,000 active; active means well fitted activation curve with a large enough effect; inconclusive means small, poorly fitted or top-dose-only effect; cell line not stated here; further: potency means the concentration at half of the fitted maximal effect; % of control where 0% means no effect; nearly all actives have a fitted effect of over 65% in size
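Cells are seeded, rested 12 hours, then given compound at five concentrations or DMSO for 24 hours. After fixation, blocking and antibody staining, PINK1 amount and mitochondrial localization are scored; CCCP serves as control.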
ClpP validation = qHTS Assay for Activators of ClpP: Hit Validation of Inhibitors; shares compounds with ClpP mod; purified B. subtilis ClpP, FRET-FV substrate cleavage, 20 min; Potency, µM (doses to about 57.5 µM), without a hit: at the top dose activity change, negative = inhibition, most hits filed as inhibitors; 40% of 470 active; AID 743245, 2014; further: potency means the concentration at half of the fitted maximal effect; on the % scale 0 is the no-effect control and ±100 the full control effect; nearly all actives have a fitted effect of over 70% in size
* marks the source's active call; other numbers are inactive results; [ ] = remark or other dose. Hits are enriched below; roughly 1.9% of the tested compounds scored in any of these assays. Unless noted, the call rests on the fitted dose curve; in most records, active means well fitted curve in the direction sought with a large enough effect; inconclusive means small, poorly fitted or top-dose-only effect, or another doubt; inactive means no such curve, though single readings can be large; an effect the other way counts as inactive or inconclusive.

Screening COc1ccc(NC2=CC(c3ccc(F)cc3)N(c3ccc(OC)cc3)C2=O)cc1 (stereo unspecified) returned Menin MLL FP TR -2%, Epigenetic derep -3%, CXXC DNA block -7%, Menin MLL FP FL 4, ClpP mod 94%, PINK1 modulator 29% and ClpP validation inconclusive.
For Cc1cccc(C(=O)NCc2nc(-c3ccccc3NC(=O)C3CCCO3)oc2C)c1 (stereo unspecified) the results were PINK1 modulator 1%.
Screening O=C(Cc1ccccc1)Nc1ccc(-c2nnc(-c3ccco3)o2)cc1 returned Menin MLL FP TR 8%, Epigenetic derep 1%, CXXC DNA block -1%, Menin MLL FP FL 2, ClpP mod 8.9µM*, PINK1 modulator 1% and ClpP validation -21%.
Screening Cc1cc(=O)oc2cc(OCc3cc4c(cc3Cl)OCO4)ccc12 returned Menin MLL FP TR 6%, Epigenetic derep -1%, CXXC DNA block -1%, Menin MLL FP FL 3, ClpP mod 109%, PINK1 modulator 13% and ClpP validation inconclusive.
Screening Cc1ncnc2nc[nH]c12 returned ClpP mod 0%.
Screening COc1ccccc1-c1ccnc(-n2ncc(C(=O)NCc3ccncc3)c2C)n1 returned PINK1 modulator 6%.
`Cc1ccc2[nH]c3nc(SCCN4CCOCC4)nnc3c2c1` gave Menin MLL FP TR 7%, Epigenetic derep 0%, CXXC DNA block 12%, Menin MLL FP FL 0, ClpP mod 0% and PINK1 modulator -1%.
Screening COc1ccc(CN(Cc2cc3cc(C)ccc3[nH]c2=O)C(=O)N(C)C)cc1 returned Menin MLL FP TR -15%, Epigenetic derep -1%, CXXC DNA block -5%, Menin MLL FP FL -2, ClpP mod inconclusive and PINK1 modulator -2%.
Screening CCCn1cc(CN2CCC(n3nccc3NC(=O)c3ccccc3)CC2)c(C)n1 returned CXXC DNA block 1%, ClpP mod 3.2µM*, PINK1 modulator -2% and ClpP validation 0%.
For CCOCCCNC(=O)CSCc1nc(-c2ccc(SC)cc2)oc1C the results were Menin MLL FP TR -10%, Epigenetic derep 0%, CXXC DNA block 0%, Menin MLL FP FL -2, ClpP mod 3% and PINK1 modulator -2%.
COc1ccc(CNC(=O)c2ccc(-c3nc(CSc4ccccc4)c(C)o3)cc2)cc1OC was read as Epigenetic derep -1%, ClpP mod -14% and PINK1 modulator 6%.
Screening Cc1ccc(-c2[nH]c(-c3ccc(C(=O)O)cc3)nc2-c2ccccc2)cc1 returned Menin MLL FP TR inconclusive, Epigenetic derep -1%, CXXC DNA block 3%, Menin MLL FP FL 6, ClpP mod -3% and PINK1 modulator 1%.
Cc1nc(-c2ccc(Cl)cc2)sc1C1(C)CC(c2c(Cl)cccc2Cl)=NO1 (stereo unspecified) was read as Epigenetic derep 0%, CXXC DNA block 1%, Menin MLL FP FL 2, ClpP mod 10µM*, PINK1 modulator 5% and ClpP validation 27µM*.
FC(F)(F)c1cc(-c2ccc(Cl)cc2)nc2ncnn12 was read as Menin MLL FP TR -2%, Epigenetic derep 2%, CXXC DNA block 5%, Menin MLL FP FL 2, ClpP mod 2.8µM*, PINK1 modulator 1% and ClpP validation 17µM*.
`Cn1c(-c2ccc(CN3CCCCC3)o2)nc2ccccc21` gave Menin MLL FP TR -16%, Epigenetic derep 4%, CXXC DNA block 7%, Menin MLL FP FL 10, ClpP mod 3.5µM*, PINK1 modulator 2% and ClpP validation 17µM*.
Screening Cc1ccc(Cn2ccc(NC(=O)c3nn(C)cc3Cl)n2)cc1 returned Menin MLL FP TR inconclusive, Epigenetic derep 1%, CXXC DNA block -1%, Menin MLL FP FL 3, ClpP mod 91%, PINK1 modulator 0% and ClpP validation -1%.
`NC(=O)COc1ccc2cc(-c3ccccc3)c(=O)oc2c1` gave Menin MLL FP TR -12%, CXXC DNA block 8%, Menin MLL FP FL -7, ClpP mod 4% and PINK1 modulator 0%.
For Cc1cnc(-n2ncc(C(=O)NCCN3CCOCC3)c2-c2cccs2)nc1-c1ccc(F)cc1 the results were PINK1 modulator 0%.
For Cc1nc2cc(NC(=O)[C@@H]3C[C@@H](Sc4ccccn4)CN3Cc3ccccc3)ccc2s1 the results were PINK1 modulator 0%.
`O=[N+]([O-])c1ccc(O)c2cccnc12` gave Menin MLL FP TR 2%, Epigenetic derep 3%, CXXC DNA block -6%, Menin MLL FP FL inconclusive and PINK1 modulator 8%.
COC(=O)CSc1ncc2c(n1)-c1ccccc1N(Cc1ccccc1C)S2(=O)=O was read as Epigenetic derep -2%, ClpP mod -21% and PINK1 modulator 2%.
For CCOc1ccc(NC(=O)c2cc3cc4ccc(OC)cc4nc3o2)cc1 the results were Menin MLL FP TR 5%, Epigenetic derep 0%, CXXC DNA block 19%, Menin MLL FP FL 1, ClpP mod 53%, PINK1 modulator -2% and ClpP validation 27µM*.
`COc1ccccc1N(CC(=O)Nc1ccc2c(c1)OCCO2)S(=O)(=O)c1ccc(C)cc1` gave Menin MLL FP TR inconclusive, CXXC DNA block 1%, Menin MLL FP FL -1, ClpP mod 5µM*, PINK1 modulator 1% and ClpP validation 0%.
Screening O=C(Nc1ccc2c(c1)OCCO2)c1c(Cl)cccc1Cl returned ClpP mod 0% and PINK1 modulator 0%.
For CCOc1ccc(S(=O)(=O)Nc2ccc(C(=O)N3CC(C)OC(C)C3)cc2)cc1 (stereo unspecified) the results were ClpP mod 5.6µM*, PINK1 modulator 1% and ClpP validation 0%.

Screening results (PubChem)
